Experimental data reported in PubChem BioAssay AID1053144 (Broad Institute, 2014).
About 160 (4.7%) of roughly 3,400 compounds were called active.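 The calls were made as follows: active = fitted curve reaches 30% activation at a concentration no higher than the top valid tested dose, luminescence rising; inconclusive = no clear call, values can overlap the other calls; inactive = signal moving opposite to the expected increase, plus the rest.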 Not all results are given here. Measured potencies and affinities stand elsewhere.

Test: Wnt/beta-catenin signaling activators, dose response, cell-based, iPS-derived NPC, luciferase, Wnt3a, cherry-pick (AID 1053144);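 also: Wnt3a stimulus is conditioned medium from Wnt3a-transfected mouse L cells at 5% in well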
Settings: NPC TCF/LEF luciferase reporter, Wnt3a EC25, 24 h; series mostly up to 26 µM

Row | SMILES | activation
1 | Cc1ccc(C(=O)Nc2cccc(-c3ccc(N4CCOCC4)nn3)c2)cc1 | inactive
2 | O=C(Nc1cccc(-c2ccc(N3CCOCC3)nn2)c1)c1ccc([N+](=O)[O-])cc1 | inactive
3 | N/C(=N\OC(=O)c1ccc(Cl)cc1Cl)c1cccnc1 | inactive
4 | CN(C)Cc1c(C(=O)Nc2ccccc2)[nH]c2ccccc12 | inactive
5 | COc1ccc(C(=O)Nc2cccc(C)c2)cc1 | inactive
6 | CC1CCN(C(=O)CNC(=O)c2ccc(Br)o2)CC1 | inactive
7 | COc1cccc(/C=C/c2ccccn2)c1O | inactive
8 | O=C(c1cnn(-c2cccc(F)c2)c1)c1ccccc1O | inactive
9 | COc1ccccc1NC(=O)COc1ccccc1C(=O)c1cnn(-c2ccccc2)c1 | inactive
10 | CC(O)C(NS(=O)(=O)c1ccc(Cl)cc1)C(=O)OCCOc1ccc(F)cc1 (stereo not drawn) | inactive
11 | Cc1cnc(NC(=O)c2sc(Nc3ccccc3)nc2N)o1 | inactive
12 | CC(C)NC(=O)N(C)C[C@H]1Oc2ccc(NC(=O)Nc3ccccc3)cc2C(=O)N([C@H](C)CO)C[C@@H]1C | inactive
13 | COc1cccc(CSc2nc3ccccc3[nH]2)c1 | inactive
14 | COc1cc2sc3cc(NCc4ccc(C)o4)ccc3c(=O)c2cc1OC | inactive
15 | CCOC(=O)C1=C(Nc2ccc(OC)cc2)OCC1=O | inactive
16 | COc1ccc(Nc2n[nH]c(C)c2[N+](=O)[O-])cc1 | inactive
17 | CCOc1ccc(C(=O)N(CC(=O)Nc2cccc(C)c2C)CC2CCCO2)cc1OC (stereo not drawn) | inactive
18 | COc1ccc(-c2nnc(-c3cccnc3)o2)cc1 | inactive
19 | COc1ccc(S(=O)(=O)N2CCOCC2)cc1NC(=O)c1ccc2c(c1)OCCO2 | inactive
20 | C#CCOC(=O)CCCC(=O)Nc1ccccc1OC | inactive
21 | C=CCn1c(C)nc2c(sc3nc4c(cc32)COC(C)(C)C4)c1=O | inactive
22 | CCOc1ccc(/C=N/NC(=O)Cn2ccnc2C)cc1 | inactive
23 | COc1cc(/C=N/Nc2ccc(C(F)(F)F)cn2)ccc1O | inactive
24 | O=C1NC(c2ccccc2Cl)=N/C1=C/c1ccco1 | inactive
25 | c1ccc(-c2cn(CC3CCCCC3)nn2)cc1 | inactive
26 | O=c1oc(CCCO)cc2ccc(C#Cc3ccsc3)cc12 | inactive

Row | SMILES | activation
27 | COc1cc(C#Cc2ccc3cc(CCO)oc(=O)c3c2)cc(OC)c1 | inactive
28 | CCOC(=O)C1(Cc2cccc(OC)c2)CCCN(C(=O)c2ccccc2C)C1 (stereo not drawn) | inactive
29 | Brc1ccsc1/C=N/Nc1ccccc1 | inactive
30 | Cc1cccc(C(=O)c2c(N)sc3c2CCCC3)c1 | inactive
31 | CC(=O)Nc1ccc(NC(=O)CN(c2ccccc2Cl)S(C)(=O)=O)cc1 | inactive
32 | O=C(c1ccccc1)c1ccc(-c2ccc(O)cc2)cc1 | inactive
33 | CC(C)OC(=O)c1ccc2nc3ccccc3nc2c1 | inactive
34 | Cc1nc(C)c(-c2csc(Nc3cccc(O)c3)n2)s1 | inactive
35 | O=C(Nc1nc2ccccc2[nH]1)c1cccc(Cl)c1 | inactive
36 | COc1cccc(NC(=O)c2cccc(Cl)c2)c1 | inactive
37 | O=C(CSc1nncs1)NCCCc1ccccc1 | inactive
38 | Cc1nc(-c2ccc(NC(=O)c3ccccc3Br)cc2)cs1 | inactive
39 | CC1=CC(=C2C(=O)c3ccccc3C2=O)C=C(C)N1Cc1ccco1 | inactive
40 | COC(=O)c1c(NC(C)=O)sc(C(=O)Nc2ccccc2F)c1C | inactive
41 | CCCC(=O)Nc1sc(C(=O)Nc2cccc(N)c2)c(C)c1C(=O)OC | inactive
42 | CCCc1nc2oc3c(NCC(C)O)ncnc3c2c2c1CCCC2 (stereo not drawn) | inactive
43 | Cc1ccsc1C(=O)OCC(=O)c1ccc[nH]1 | inactive
44 | Cc1ccsc1C(=O)OCC(=O)N(C)C1CCCCC1 | inactive
45 | Cc1ccnc(NC(=O)C2COc3ccccc3O2)c1 (stereo not drawn) | inactive
46 | CC(=Nc1ccc(C)cc1)c1sc2ccccc2c1O | inactive
47 | CC(=Nc1ccccc1O)c1sc2ccccc2c1O | inactive
48 | CCCC(=O)Nc1ccc(C#Cc2ccccc2)cc1 | inactive
49 | O=C(NN1C(=O)C2C3c4ccccc4C(c4ccccc43)C2C1=O)C1CC1 (stereo not drawn) | inactive
50 | O=C(O)CC(CN1C(=O)c2ccccc2C1=O)c1ccccc1 (stereo not drawn) | inactive
51 | c1ccc(-c2noc(C3CCCCC3)n2)nc1 | inactive
52 | CCc1ccc(NC2=CC(=O)C(=O)c3ccccc32)cc1 | inactive

Row | SMILES | activation
53 | Nc1ccc2c(c1)C(=O)c1ccccc1C2=O | inactive
54 | CC(C)NC(=O)c1cc(-c2ccc3c(c2)OCO3)on1 | inactive
55 | Cc1ccc(S(=O)(=O)N2CCN(C(=O)Cn3c(=O)cnc4ccccc43)CC2)c(C)c1 | inactive
56 | COc1ccccc1CN(C)C(=O)C1COc2ccccc2O1 (stereo not drawn) | inactive
57 | Cc1ccc(/C=C/C(=O)Nc2cc(C)on2)cc1 | inactive
58 | CC(=O)Nc1ccc(C(=O)COC(=O)C2CC2)c(F)c1 | inactive
59 | CCCC(=O)Nc1ccc(C(=O)COC(=O)C2CC2C)cc1 (stereo not drawn) | inactive
60 | Cc1ccc(OCC(=O)O/N=C(\N)c2ccccn2)cc1C | inactive
61 | COc1ccc2nc(Nc3ccccc3OC)sc2c1 | inactive
62 | COc1ccccc1-c1nc(COc2ccc(Cl)cc2Cl)no1 | inactive
63 | Cc1cc(Cl)ccc1OCc1nnc(-c2ccccc2C)o1 | inactive
64 | CCOc1ccc(NC2c3ccccc3C(=O)N2c2ccc(Cl)cn2)cc1 (stereo not drawn) | inactive
65 | O=C(CN1C(=O)CCC1=O)Nc1nc(-c2ccc3ccccc3c2)cs1 | inactive
66 | CCN(CC)S(=O)(=O)c1ccc(O)c(NC(=O)COc2ccc(S(=O)(=O)N3CCOCC3)cc2)c1 | inactive
67 | O=C1NC(=Nc2ccccc2)S/C1=C/c1cccs1 | inactive
68 | Cc1ccc(N/C=C2/Sc3ccccc3NC2=O)cc1 | inactive
69 | COC(=O)[C@@H](Cc1c[nH]c2ccccc12)NC(=O)c1ccc2c(c1)OCO2 | inactive
70 | CCCCNC(=O)C1CC(c2cccc(F)c2)=NO1 (stereo not drawn) | inactive
71 | COc1ccc(CNC(=O)C(=O)NCC(c2ccco2)N2CCOCC2)cc1 (stereo not drawn) | inactive
72 | O=C(COc1ccc(Cl)cc1Br)NC(=O)NC1CCCC1 | inactive
73 | Cc1ccc(C(=O)Nc2ccc3c(c2)OCO3)cc1Cl | inactive
74 | O=C(Nc1ccc(F)cc1F)c1cc2ccccc2oc1=O | inactive
75 | O=C(NCCc1c[nH]c2ccccc12)c1cc(Cl)c2c(c1)OCO2 | inactive
76 | COc1ccc(/C(N)=N/OC(=O)C2CCCCC2)cc1 | inactive
77 | Cc1ccc(NC(=O)c2sccc2C)cc1[N+](=O)[O-] | inactive
78 | Cc1cccnc1NC(=O)c1cc2ccccc2oc1=O | inactive
